This is a sample that favours compounds with a hit; in the whole collection about 2.2% have one here.
EBNA-1 inhibitor: blocks EBNA-1 binding to DNA; EBNA-1 DNA binding, fluorescence polarization; inhibition, % at 14.8 µM; 300,000 compounds, 0.34% hits; in the data active means inhibition above about 28%
NALP1 inh: NALP1 inhibition | inhibition, % at 10 µM | 280,000 compounds, 0.61% hits | S. cerevisiae NALP1/ASC/caspase-1 growth, X-gal OD620, 72 h; in the data active means inhibition mostly above about 24%, no sharp cut-off; inactive means mostly below about 32%
dFosB act-1: activators of mouse delta FosB homodimer. P13346. purified delta FosB, TAMRA-CDK5 oligo fluorescence polarization; percent of positive-control signal above neutral wells. activation, % at 25 µM. 340,000 compounds, 0.99% hits. AID 493131;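 active means mean activation above about 17%, with every replicate also reaching it, limit read from the data, passing the limit was not always enough; inconclusive means only one of the two conditions met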
Target sequence (P13346 whole entry, looked up): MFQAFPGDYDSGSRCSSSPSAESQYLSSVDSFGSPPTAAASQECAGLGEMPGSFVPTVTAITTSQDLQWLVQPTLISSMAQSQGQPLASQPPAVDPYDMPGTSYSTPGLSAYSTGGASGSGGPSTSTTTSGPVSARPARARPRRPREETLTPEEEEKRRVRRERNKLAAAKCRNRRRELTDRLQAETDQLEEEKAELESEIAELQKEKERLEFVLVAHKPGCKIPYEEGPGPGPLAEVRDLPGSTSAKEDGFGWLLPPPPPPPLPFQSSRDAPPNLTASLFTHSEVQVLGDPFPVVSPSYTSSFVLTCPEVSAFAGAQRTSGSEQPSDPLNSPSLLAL
NALP3 yeast inh: blocks the NALP3 inflammasome reconstituted in yeast; Yeast reconstituted NLRP3/ASC/caspase-1, beta-gal luminescence, 24 h; inhibition, % at 10 µM; 330,000 compounds, 0.39% hits;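 active means inhibition of 50% or more; inactive means inhibition below 50%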;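 further: plate controls were induced DMSO wells for no effect and uninduced yeast grown without galactose for full effect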
ZTA DNA inh: blocks Epstein-Barr virus ZTA, an EBNA-1 counter-screen; P03206; ZTA-DNA binding, fluorescence polarization; inhibition, % at 11 µM; 320,000 compounds, 0.15% hits; in the data active means inhibition above about 33%
Target sequence (P03206 whole entry, looked up): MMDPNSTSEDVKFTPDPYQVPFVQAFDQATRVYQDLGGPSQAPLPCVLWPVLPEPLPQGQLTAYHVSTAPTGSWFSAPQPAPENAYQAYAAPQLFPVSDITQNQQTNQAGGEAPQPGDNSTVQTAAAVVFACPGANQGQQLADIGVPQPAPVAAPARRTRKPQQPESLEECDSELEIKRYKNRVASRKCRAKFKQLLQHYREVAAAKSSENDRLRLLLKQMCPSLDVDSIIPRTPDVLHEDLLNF
PolyA inh: yeast polyadenylation inhibition | S. cerevisiae SKY197-pL101 polyadenylation reporter, beta-gal luminescence; efflux-impaired pdr1/pdr3 knockout yeast; score 100 = 6 SD above DMSO | activity score, % at 12 µM | 300,000 compounds, 0.02% hits;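 active means lowest replicate activity score at least 50, where 100 means six control SD above control mean; inconclusive means lowest score under 50 but half or more replicates reach 50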;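 further: yeast exposed to compound for 9 h at 30 °C; higher score means more reporter readthrough which indicates perturbed polyadenylation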
ZTA inh confirm: EBV ZTA DNA binding inhibition, confirmation; shares compounds with ZTA DNA inh; Zta-ZRE DNA binding, fluorescence polarization; inhibition, % at 11.1 µM; 320 compounds, 30% hits;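 active means mean inhibition across triplicate runs above the hit threshold derived for the original primary screen, cut at about 33% in these data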;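 further: 0% = Zta with DMSO and 100% = wells lacking Zta protein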
EBNA-1 counter: counter-screen for ZTA inhibitors: EBNA-1 DNA binding inhibition | shares compounds with ZTA DNA inh | fluorescence polarization | inhibition, % at 14.8 µM | 320 tested, under 10 active | AID 2362; call rule not given here
NALP3 confirm: NALP3 inhibition confirmation in yeast. shares compounds with NALP3 yeast inh. yeast expressing human NALP3, luminescence. inhibition, % at 10 µM. 1,300 compounds, 81% hits. AID 435006; in the data active means inhibition above about 48%
Casp1-ASC yeast: counter-screen for NALP3 inhibitors: yeast caspase-1-ASC. shares compounds with NALP3 yeast inh. yeast expressing Caspase-1-ASC, luminescence counter screen. inhibition, % at 10 µM. 1,000 compounds, 66% hits. AID 488784
NALP3 yeast rt: confirmation retest of NALP3 inhibitors in yeast | shares compounds with NALP3 yeast inh | yeast expressing human NALP3, luminescence read-out | inhibition, % at 10 µM | 1,000 compounds, 53% hits | AID 488794
dFosB act-2: activators of mouse delta FosB homodimer DNA binding; shares compounds with dFosB act-1; purified delta FosB, TAMRA-CDK5 oligo fluorescence polarization; normalised: neutral wells 0, positive control 100; activation, % at 24.9 µM; 2,400 tested, under 10 active;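 active means highest replicate activation at or above 34% and every replicate reaching that threshold; inconclusive means meets only one of the two criteria; inactive means meets neither criterion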;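 further: higher polarization means more probe DNA bound by delta FosB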
The depositor's hits bear a star; ? = inconclusive; / = no result given; ! = a repeat was not active. Unless noted, no stated cut-off is given here; in the data, active means inhibition above about 50%; inactive means the rest.

SMILES	EBNA-1 inhibitor	NALP1 inh	dFosB act-1	NALP3 yeast inh	ZTA DNA inh	PolyA inh	NALP3 confirm	Casp1-ASC yeast	NALP3 yeast rt	others
Cc1ccc(NC(=O)c2nnn(CC(=O)Nc3ccccc3)c2N)cc1C	0.4	29.3	0.0	5.3	-0.3	-9.9	/	/	/
C[C@@]12C(=O)Nc3ccc(Br)cc3C(=O)N1[C@H]1c3ccccc3OC[C@@H]1[C@@H]2c1ccccc1	/	/	-3.2	87.5*	/	/	89.4*	89.8*	74.2*
O=C(c1csc2c1CCCC2)N1CCN(c2ccc(F)cc2)CC1	-13.6	-15.6	-5.0	-15.0	-6.3	-3.9	/	/	/
Cc1cccc(NC(=O)c2cc3ccccc3o2)c1	-8.8	10.2	-7.7	54.1*	-7.0	-7.9	72.0*	58.8*	52.5*
COc1cc(C(=O)OCC(=O)Nc2ccc(C)cc2)cc(OC)c1OC	8.3	2.7	-3.9	20.9	-5.6	-10.9	/	/	/
COCCNc1c2c(nc3ccccc13)CCC2	-1.8	4.4	-9.4	14.5	10.3	-6.1	/	/	/
CCOCCn1c(=NC(=O)/C=C/c2ccccc2Cl)sc2cc(NC(C)=O)ccc21	-4.6	-5.4	-6.9	8.9	-3.4	-9.4	/	/	/
C=CCOc1ccc(/C=C2\SC(=S)N(N3CCOCC3)C2=O)cc1	0.8	-2.6	2.3	27.5	40.9*	7.8	/	/	/	ZTA inh confirm=3.4;EBNA-1 counter=-2.0
CCCCN1CC(=O)N2[C@H](c3ccc(OC)cc3)[C@@H]3C(=O)N(CC)C(=O)[C@@H]3[C@]2(C)C1=O	5.6	20.5	2.6	10.6	-8.1	12.0	/	/	/
O=C(CSc1nnc(NC(=O)c2ccco2)s1)Nc1ccccc1F	-0.3	11.7	-0.6	1.7	9.0	-0.5	/	/	/
O=C(CSc1nnc(Cc2cc(=O)[nH]c(=O)[nH]2)n1-c1ccc(Cl)cc1)N1CCc2ccccc21	17.8	14.7	/	7.3	4.0	0.5	/	/	/
COCCn1c(SCC(=O)Nc2ccccc2F)nc2c([nH]c3ccccc32)c1=O	0.0	4.2	-0.3	6.7	15.5	24.3	/	/	/
Cn1nccc1C(=O)NC1CCN(Cc2ccccc2)CC1	9.9	9.2	-9.6	20.8	10.6	-2.0	/	/	/
O=c1cc(-c2ccc(O)cc2)oc2c1ccc1ccccc12	/	/	-28.4	23.0	25.5	/	/	/	/
O=C(COC(=O)CN1C(=O)c2ccccc2C1=O)Nc1cccc(F)c1	/	/	-6.5	2.7	4.2	/	/	/	/
COc1ccc(C(=O)On2c(-c3ccc(Br)cc3)nc3ccccc3c2=O)cc1	5.4	35.2	-7.6	62.2*	9.4	12.7	86.1*	56.6*	68.3*
CCC(C(=O)OC)n1cnc2scc(-c3ccc(C)c(C)c3)c2c1=O (configuration not stated)	-1.3	100.2*	-10.3	96.6*	5.6	-5.6	99.2*	99.1*	98.2*
Cc1ccc2sc(NC(=O)CSc3nc(C)cc(C)c3C#N)nc2c1	11.1	12.7	-3.0	51.1*	38.3*	4.9	40.8	10.6	17.2	ZTA inh confirm=-0.3;EBNA-1 counter=-6.6
COc1ccc(-n2nnc3c(=O)n(CC(=O)N4CCCc5ccccc54)cnc32)cc1	15.3	/	34.8*	10.3	35.9*	-11.1	/	/	/	ZTA inh confirm=2.7;EBNA-1 counter=-7.9;dFosB act-2=2.6
CN1CCc2cccc3c2[C@H]1Cc1ccc(O)c(O)c1-3	-4.8	100.6*	13.8	51.5*!	-0.9	1.0	58.7*	24.4	28.5
CCN(CC)CCN(C(=O)/C=C/c1cccs1)c1nc2ccc(Cl)cc2s1	-14.8	5.2	-13.8	20.8	2.9	2.3	/	/	/
COC(=O)c1sccc1NC(=O)c1ccc(Br)o1	5.2	3.4	-28.9	52.6*	3.1	-11.3	38.2	33.7	45.8
O=C(CSc1nc2ccccc2c(=O)n1-c1ccccc1)N1CCCc2ccccc21	2.9	23.4	-10.1	-3.4	10.4	-24.1	/	/	/
Cc1ccc(NC(=O)c2nc(S(=O)(=O)Cc3ccccc3)ncc2Cl)cc1	-3.2	-11.6	11.9	55.2*	-1.6	-72.8	68.2*	49.8	53.0*
COc1ccc(NC(=S)NC(=O)C2CCCCC2)cc1	-4.3	19.1	-3.6	19.1	-7.1	7.7	/	/	/
SMILES	EBNA-1 inhibitor	NALP1 inh	dFosB act-1	NALP3 yeast inh	ZTA DNA inh	PolyA inh	NALP3 confirm	Casp1-ASC yeast	NALP3 yeast rt	others
CN(Cc1ccccc1)S(=O)(=O)c1nnc(NC(=O)c2ccc(F)cc2)s1	-10.8	24.0	13.4	5.7	7.9	2.9	/	/	/
CC[C@]12c3[nH]c4ccc(OC)cc4c3CCN1C(=O)C(CC(=O)NCc1ccc(OC)c(OC)c1)C[C@@H]2C(=O)N1CCN(C(=O)C2CC2)CC1 (some centres not stated)	/	/	-12.1	/	/	/	/	/	/
Cc1cc(Nc2cccc(F)c2)n2nc(C)nc2n1	-1.8	-3.7	0.9	12.6	107.1*	-5.5	/	/	/	ZTA inh confirm=-9.1;EBNA-1 counter=-7.6
COc1ccc(OC)c(NC(=O)C2CCCN(S(C)(=O)=O)C2)c1 (configuration not stated)	1.3	-7.1	4.1	-1.9	5.7	-4.5	/	/	/
CCOC(=O)N=Nc1c2ccccc2c2nc3no[nH]c3nc12	/	-7.8	-9.2	86.3*	/	-110.0	91.6*	71.5*	61.9*
Cc1ccc(C)c(NC(=O)c2ccc(S(=O)(=O)C(F)F)cc2)c1	1.2	24.0	-4.7	52.8*	-14.6	16.5	65.3*	46.5	42.6
CCNC(=O)CN(c1ccc(Oc2ccccc2)cc1)S(=O)(=O)c1ccccc1	-2.4	9.1	1.9	34.0	-19.6	12.9	/	/	/
Cc1ccc(-c2cnn(-c3cccc(C(F)(F)F)c3)c2N)cc1	1.9	2.8	2.8	56.8*	0.4	-30.8	65.8*	48.6	31.4
CCN(CC(=O)Nc1cccc(F)c1)CC(=O)Nc1ccccc1OC	1.0	-6.1	-7.2	6.8	14.9	-5.9	/	/	/
CCN(CC)CC(C)(C)C(=O)/C=C/c1ccc(/C=C/C(=O)C(C)(C)CN(CC)CC)cc1	/	/	-4.1	/	/	/	/	/	/
O=C(O)c1ccc(S(=O)(=O)/N=C2\C=C(Nc3ccccc3F)C(=O)c3ccccc32)cc1	2.0	79.9*	-16.1	93.9*	61.8*	-8.8	82.7*	99.3*	97.4*	ZTA inh confirm=69.1*;EBNA-1 counter=10.8
CCOc1ccc(C(=O)CCc2nc3ccccc3s2)cc1	-7.4	8.6	-2.8	67.4*	4.6	4.1	66.8*	65.3*	59.5*

Screening results (PubChem)
